From the supplement of paper PMC7156485

Assays:
Details in all cases: concentration: 10 µM; 24 h
HCC1569 [1] = experiment: cell number relative to DMSO (% of DMSO); higher = more cells (less growth inhibition / toxicity)
How it was run: (§1)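 In 384-well plates holding 800 HCC1569 or TDF cells per well in RPMI with 10% FBS, compounds were tested at 10 µM for 24 h at 37 °C in triplicate. Fixation used 3.7% formaldehyde. Staining used a rabbit anti-H1.0 antibody with an AlexaFluor 647 secondary, plus DAPI. Each value, H1.0 nuclear intensity or cell number, is a median of replicates shown as percent of the plate control, and HCC1569 values were smoothed for positional effects.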

TDF [2] = experiment: as above
How it was run: as §1

TDF [3] = experiment: H1.0 immunofluorescence intensity relative to DMSO (% of DMSO); higher = stronger H1.0 induction, active = 120 or more
How it was run: as §1

HCC1569 [4] = experiment: H1.0 immunofluorescence intensity relative to DMSO (% of DMSO); higher = stronger H1.0 induction, active = 140 or more
How it was run: as §1
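Wherever H1.0 immunofluorescence intensity relative to DMSO is given: TDF is a line of transformed human dermal fibroblasts of mesenchymal origin.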
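Wherever cell number relative to DMSO is given: TDF denotes transformed human dermal fibroblasts of mesenchymal origin.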

Compound	cell number (HCC1569 [1])	cell number (TDF [2])	H1.0 immunofluorescence intensity (TDF [3])	H1.0 immunofluorescence intensity (HCC1569 [4])
O=C1Nc2ccc3ncsc3c2C1=Cc1cnc[nH]1 [PKR Inhibitor]	61.1	17	112 (inactive)	136 (inactive)
C=CCN1CC(C)N(C(c2ccc(C(=O)N(CC)CC)cc2)c2cccc(OC)c2)CC1C (stereo unspecified)	102	102	96.5 (inactive)	87.8 (inactive)
COc1cc2c(cc1O)CC1c3c(cc(O)c(OC)c3-2)CCN1C (stereo unspecified) [Boldine]	103	103	105 (inactive)	99.9 (inactive)
CCN1CC2(COC)CCC(O)C34C5CC6C(OC)CC(O)(C(CC23)C14)C5C6OC(C)=O (stereo unspecified) [Condelphine]	101	105	98.6 (inactive)	102 (inactive)
CC(N)c1cccc(Cl)c1Cl.Cl (racemic)	100	94.2	102 (inactive)	101 (inactive)
CC(C)=CCCC1(C)C=Cc2c(O)c3c(c(CC=C(C)C)c2O1)OC12C(=CC4CC1C(C)(C)OC2(CC=C(C)C(=O)O)C4=O)C3=O (stereo unspecified) [Gambogic acid]	14.1	10.6	148 (active)	58.8 (inactive)
Br.Br.CN(C)CCN(C)CCc1ccc(Cl)c(Cl)c1	96.6	102	102 (inactive)	110 (inactive)
CCN1CC2(COC)CCC(OC)C34C5CC6(O)C(OC)CC(OC(C)=O)(C5C6C(=O)c5ccc(OC)cc5)C(C(OC)C23)C14 (stereo unspecified) [Bulleyaconotine A]	99	103	103 (inactive)	88.8 (inactive)
CNCCc1ccc(O)c(O)c1.Cl [N-Methyldopamine hydrochloride]	105	92.2	95.3 (inactive)	94 (inactive)
